Results filed as inconclusive are left out. Unmarked numbers belong to inactive results. Calls of active or inactive are those of the source. Calls come from the whole dose curve; as a rule, active = well fitted cell-killing curve with a large enough effect; inconclusive = small, poorly fitted or top-dose-only effect, or effect the other way; inactive = no such curve, though single readings can be large or run the other way.
What was measured:
[1] = Quantitative High-Throughput drug screen in 47 multiple myeloma cell lines against the NCATS MIPE library collection: FR4_PLB cell viability assay (AID 1918924; note: nearly all actives have a fitted effect of over 35% in size)
Summary of the method: (§1)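 Myeloma cells (500 per well) were exposed to MIPE 4.0 compounds by pin transfer and incubated 48 hours at 37C, 5% CO2. Viability was read as ATP by CellTiter-Glo luminescence, normalised to DMSO (100%) and media-only (0%) wells.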

[2] = Quantitative High-Throughput drug screen in 47 multiple myeloma cell lines against the NCATS MIPE library collection: Delta47_JCRB cell viability assay (AID 1918925; note: nearly all actives have a fitted effect of over 45% in size)
Summary of the method: (§2)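 qHTS of the MIPE 4.0 collection: 500 myeloma cells/well, 48 h drug exposure at 37C in 5% CO2, then CellTiter-Glo for 5 min at room temperature before luminescence reading.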

[3] = Quantitative High-Throughput drug screen in 47 multiple myeloma cell lines against the NCATS MIPE library collection: EJM_DSMZ cell viability assay (AID 1918926; note: nearly all actives have a fitted effect of over 30% in size)
Summary of the method: as §2

[4] = Quantitative High-Throughput drug screen in 47 multiple myeloma cell lines against the NCATS MIPE library collection: AMO1_DSMZ cell viability assay (AID 1918927; note: nearly all actives have a fitted effect of over 30% in size)
Summary of the method: as §2

[5] = Quantitative High-Throughput drug screen in 47 multiple myeloma cell lines against the NCATS MIPE library collection: ARP1_JJKsccF8 cell viability assay (AID 1918928; note: nearly all actives have a fitted effect of over 40% in size)
Summary of the method: (§3)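 500 cells/well; MIPE 4.0 library pinned in; 48 h, 37 °C, 5% CO2; CellTiter-Glo ATP luminescence. Controls: DMSO = 100% viability, medium only = 0%.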

[6] = Quantitative High-Throughput drug screen in 47 multiple myeloma cell lines against the NCATS MIPE library collection: ARD_JJKsccE7 cell viability assay (AID 1918929)
Summary of the method: as §2

[7] = Quantitative High-Throughput drug screen in 47 multiple myeloma cell lines against the NCATS MIPE library collection: KMM1_JCRB cell viability assay (AID 1918960); note: nearly all actives have a fitted effect of over 30% in size
Summary of the method: as §3

[8] = Quantitative High-Throughput drug screen in 47 multiple myeloma cell lines against the NCATS MIPE library collection: Karpas417_ECACC cell viability assay (AID 1918961); settings: Karpas417 myeloma viability, CellTiter-Glo ATP luminescence, 48 h; viability (% of DMSO): at 45.8 µM (top of the series)
Summary of the method: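 CellTiter-Glo ATP luminescence gave viability after 48 h compound treatment at 37C of 500 multiple myeloma cells per well. Normalisation used DMSO-only wells as 100% and media-only wells as 0% viability; primary qHTS of approved and investigational drugs.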

[9] = Quantitative High-Throughput drug screen in 47 multiple myeloma cell lines against the NCATS MIPE library collection: KHM11_PLB cell viability assay (AID 1918962); note: nearly all actives have a fitted effect of over 35% in size
Summary of the method: as §1

[10] = Quantitative High-Throughput drug screen in 47 multiple myeloma cell lines against the NCATS MIPE library collection: Karpas620_DSMZ cell viability assay (AID 1918959); note: nearly all actives have a fitted effect of over 30% in size
Summary of the method: as §1
Potency is the fitted concentration of half-maximal effect.

| SMILES | Potency [1] | Potency [2] | Potency [3] | Potency [4] | Potency [5] | Potency [6] | Potency [7] | Potency [8] | Potency [9] | Potency [10] |
| --- | --- | --- | --- | --- | --- | --- | --- | --- | --- | --- |
| CNC(=O)c1nn(C)c2c1C(C)(C)Cc1cnc(Nc3ccc(N4CCN(C)CC4)cc3)nc1-2 | 1.66 µM (active) | 1.05 µM (active) | 2.64 µM (active) | 1.18 µM (active) | 4.69 µM (active) | 3.32 µM (active) | 0.935 µM (active) | 0.833 µM (active) | 1.48 µM (active) | – |
| CC(C)(O)c1cc2nc(-c3cnc(N)nc3)nc(N3CCOCC3)c2s1 | 0.235 µM (active) | 0.0296 µM (active) | 0.743 µM (active) | 0.0935 µM (active) | 0.0187 µM (active) | 0.105 µM (active) | – | 0.0148 µM (active) | – | – |
| CN(c1ncccc1CNc1nc(Nc2ccc3c(c2)CC(=O)N3)ncc1C(F)(F)F)S(C)(=O)=O | 5.9 µM (active) | 3.72 µM (active) | 8.33 µM (active) | 3.32 µM (active) | 9.35 µM (active) | 2.64 µM (active) | 3.32 µM (active) | 1.87 µM (active) | 2.96 µM (active) | 1.48 µM (active) |
| CN1CCC(CNc2ccc3ncc(-c4cccc(OC(F)(F)F)c4)n3n2)CC1 | 18.7 µM (active) | 4.69 µM (active) | 26.4 µM (active) | 13.2 µM (active) | 13.2 µM (active) | 11.8 µM (active) | 16.6 µM (active) | 10.5 µM (active) | 6.62 µM (active) | 10.5 µM (active) |
| C[C@@H](Oc1cc(-n2cnc3ccc(CN4CCN(C)CC4)cc32)sc1C(N)=O)c1ccccc1C(F)(F)F | 0.0332 µM (active) | 0.0418 µM (active) | 23.5 µM (active) | 0.0743 µM (active) | 0.105 µM (active) | 0.0264 µM (active) | 0.0332 µM (active) | – | – | – |
| CC1(C)OC2=C(C(=O)c3ccccc3C2=O)[C@H](NCc2ccccc2)[C@H]1O | 2.64 µM (active) | 2.09 µM (active) | 2.35 µM (active) | 0.662 µM (active) | 5.26 µM (active) | 4.18 µM (active) | 2.35 µM (active) | 1.87 µM (active) | 2.64 µM (active) | 1.48 µM (active) |
| Nc1ccn([C@@H]2CS[C@H](CO)O2)c(=O)n1 | inactive | 42.9 µM (active) | inactive | inactive | inactive | inactive | inactive | – | – | inactive |
| COc1cccc2c(NCc3ccccc3)nc(-n3c(N)nc4ccccc43)nc12 | 6.62 µM (active) | 2.96 µM (active) | 6.62 µM (active) | 1.05 µM (active) | 7.43 µM (active) | 4.69 µM (active) | 1.66 µM (active) | – | 3.32 µM (active) | – |
| CC1COC2(CCN(c3nc(=O)c4cc(C(F)(F)F)cc([N+](=O)[O-])c4s3)CC2)O1 (centres undefined) | inactive | inactive | inactive | inactive | inactive | inactive | inactive | – | – | inactive |
| CCN(CC)CCCCNc1ncc2cc(-c3cc(OC)cc(OC)c3)c(NC(=O)NC(C)(C)C)nc2n1 | 20.9 µM (active) | 9.35 µM (active) | 23.5 µM (active) | 26.4 µM (active) | 23.5 µM (active) | 23.5 µM (active) | 18.7 µM (active) | – | 9.35 µM (active) | 26.4 µM (active) |
| NC(=O)Nc1cc(-c2cccc(F)c2)sc1C(=O)N[C@H]1CCCNC1 | 0.0833 µM (active) | 0.105 µM (active) | 0.296 µM (active) | 0.662 µM (active) | 3.72 µM (active) | 0.526 µM (active) | 0.187 µM (active) | 0.0833 µM (active) | 0.0743 µM (active) | 3.72 µM (active) |
| CC[C@H]1CN2CCc3cc(OC)c(OC)cc3[C@H]2C[C@@H]1C[C@@H]1NCCc2cc(OC)c(OC)cc21 | 0.372 µM (active) | 0.166 µM (active) | 0.187 µM (active) | 0.235 µM (active) | 0.187 µM (active) | 0.296 µM (active) | 0.187 µM (active) | – | 0.166 µM (active) | 0.235 µM (active) |
| O=C(C=Cc1cccc(S(=O)(=O)Nc2ccccc2)c1)NO | 1.52 µM (active) | 1.71 µM (active) | 6.05 µM (active) | 0.855 µM (active) | 0.96 µM (active) | 1.08 µM (active) | 1.08 µM (active) | 1.08 µM (active) | 3.82 µM (active) | – |
| CC(C)CC(=O)Nc1n[nH]c2c1CN(C(=O)C1CCN(C)CC1)C2(C)C | 1.66 µM (active) | 0.166 µM (active) | 1.66 µM (active) | 1.66 µM (active) | 1.05 µM (active) | 1.32 µM (active) | 1.18 µM (active) | 0.526 µM (active) | 1.18 µM (active) | 2.64 µM (active) |
| CC(C)[C@H](C(=O)Nc1ccc(C(=O)NO)cc1)c1ccccc1 | 0.372 µM (active) | 0.372 µM (active) | 1.87 µM (active) | 0.469 µM (active) | 0.132 µM (active) | 0.418 µM (active) | 0.662 µM (active) | 0.469 µM (active) | 1.32 µM (active) | 1.05 µM (active) |

Source: PubChem BioAssay (NCATS)
